From PubChem BioAssay (NCATS) come the findings set out here.

Assay [1] in a line: Cytotoxicity counterscreen for NFkB agonists and antagonists (AID 624476). Also: potency is read from the fitted curve at half-maximal effect. For orientation: Counterscreens check selectivity or assay interference.
Assay [2] is described as follows: qHTS Assay for Identification of Small Molecule Agonists for NFkB Signaling Pathway. (AID 624478). Also: 0% is about no effect. The procedure, abridged: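 NFkB-bla ME-180 cells (beta-lactamase reporter under NFkB response element) were plated overnight, treated with compound plus TNF alpha at 10 pM final (its EC50) for 5 hrs at 37 C, then loaded with LiveBLAzer substrate for 2 hrs.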
(In general: qHTS replaces the single test concentration by a dilution series.)

The nature of assay [3]: Cell Proliferation Assay against the HBL1 Cell Line (AID 651646).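 Also: cells exposed to compound for 48 h before reading.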 As to conditions: HBL1 DLBCL cells; at 46.1 µM (top of the series). The procedure, abridged:
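Luminescent ATP read-out (CellTiter-Glo) after 48 h compound exposure of HBL1 cells at 37 °C; percent activity was scaled between DMSO as 100% and 9.2 uM bortezomib (final) as 0%.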

The nature of assay [4]: Cell Proliferation Assay against the TMD8 Cell Line (Caspase readout at 8 hrs) (AID 651713). Also: potency is read from the fitted curve at half-maximal effect. The procedure, abridged: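 TMD8 cells (500/well) in phenol red-free RPMI with 5% FBS were treated with compounds for 8 h at 37C, 5% CO2. Caspase-Glo 3/7 luminescence was read after 15 min at room temperature and normalised to DMSO (0%) and 9.2 uM bortezomib (100%).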
Assay [5] in a line: qHTS Assay for Identification of Small Molecule Antagonists for NFkB Signaling Pathway. (AID 624479; calls by dose curve;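 also: pathway stimulated with TNF alpha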; also: potency is read from the fitted curve at half-maximal effect).
Assay [6] can be described thus: Cell Proliferation Assay against the TMD8 Cell Line (AID 651645).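 Also: cells exposed to compound for 48 h before reading.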 As to conditions: TMD8 DLBCL cell line proliferation/viability; at 46.1 µM (top of the series). The procedure, abridged: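 Seed log-phase TMD8 cells in RPMI containing 5% FBS, add compounds at once, incubate 48 hours at 37C. Equilibrate to room temperature, add CellTiter-Glo, read luminescence after 15 minutes and express relative to DMSO and bortezomib controls.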

Assay [7] is described as follows: Cell Proliferation Assay against the TMD8 Cell Line (Caspase readout at 16 hrs) (AID 651712). Also: potency is read from the fitted curve at half-maximal effect. A digest of the protocol:
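Apoptotic response of TMD8 cells was judged from caspase 3/7 activation following a 16 hour compound incubation at 37 °C. Luminescent signal was converted to percent activity, with DMSO set as 0% and 9.2 uM final bortezomib as 100%.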

Records with an inconclusive call do not appear. Calls of active or inactive are those of the source. Unless noted, calls follow the shape of the dose curve; as a rule, active = well fitted curve in the direction sought with a large enough effect; inconclusive = small, poorly fitted or top-dose-only effect, or another doubt; inactive = no such curve, though single readings can be large; an effect the other way counts as inactive or inconclusive.

In the case of `COc1cc(OC2CCN(C)CC2)ccc1Nc1ncc2c(n1)n(C1CCCC1)c(=O)n2C`, the Potency result in assay [1] is “inactive”. Moreover, the outcome in assay [2] was inactive. Moreover, the viability, percent of control in assay [3] came out at 38.2%. For the same molecule, the Potency in assay [4] was 10.5 µM (active).
On to `C=C1C(=CC=C2CCC[C@]3(C)[C@@H]([C@H](C)C=C[C@H](C)C(C)C)CC[C@@H]23)C[C@@H](O)C[C@@H]1O`, for which the molecule was called inactive in assay [2]. Moreover, the Potency in assay [5] is 21.1 µM (active).
For `COc1ccc(OC)c(-c2nnc3ccc(-c4ccc(OC)c(O[C@@H]5CCOC5)c4)nn23)c1`, the Potency entry in assay [1] was “inactive”. In addition, the result in assay [2] was inactive. Further, in assay [6], the viability (% of control) is 15.1%. Further, the viability, percent of control in assay [3] stood at 42.3%. In addition, the Potency in assay [7] was 20.9 µM (active).
For `Cc1ccc(C(=O)Nc2ccc(CN3CCN(C)CC3)c(C(F)(F)F)c2)cc1C#Cc1cnc2cccnn12`, the Potency was 20.9 µM (active) in assay [1], 2.66 µM (active) in assay [5], 0.662 µM (active) in assay [7] and 23.5 µM (active) in assay [4]. In addition, the viability, percent of control in assay [3] turned out to be 2.46%.
`Cc1[nH]c2ccccc2c1CCNCc1ccc(C=CC(=O)NO)cc1`: the Potency in assay [1] was 0.332 µM (active); in assay [7], 0.0332 µM (active). Also, the call in assay [2] was inactive. Besides, the viability (% of control) in assay [6] stood at 1.52%. Moreover, in assay [3], the viability, percent of control is -0.0299%.
Regarding `NC(=O)c1c(OCc2c(F)cc(Br)cc2F)nsc1NC(=O)NCCCCN1CCCC1`, the Potency entry in assay [1] and in assay [7] was “inactive” in each case. For the same molecule, the molecule was called inactive in assay [2]. In addition, in assay [6], the viability (% of control) came to 8.16%. Besides, in assay [3], the viability, percent of control amounted to 4.14%.
`Nc1nc(-c2nn(Cc3ccccc3F)c3ncccc23)nc(N)c1N1CCOCC1`: the Potency result in assay [1], in assay [5], in assay [7] and in assay [4] was “inactive” throughout. Moreover, the result in assay [2] was inactive.
`CC1=C(CO)C(=O)O[C@@H]([C@@H](C)[C@H]2CC[C@H]3[C@@H]4C[C@H]5O[C@]56[C@@H](O)C=CC(=O)[C@]6(C)[C@@H]4CC[C@]23C)C1`: the Potency was 3.32 µM (active) in assay [1] and 1.49 µM (active) in assay [5]. Moreover, the viability (% of control) in assay [6] was found to be 0.616%. The viability, percent of control in assay [3] turned out to be 1.69%. Also, the Potency entry in assay [7] and in assay [4] was “inactive” throughout.
For the molecule `CN1CCN(c2cc(C(=O)Nc3ccc4c(c3)-c3c(c(C(N)=O)nn3-c3ccc(F)cc3)CC4)c(Cl)cn2)CC1`, the Potency entry in assay [1] is “inactive”. Moreover, the molecule was classed as inactive in assay [2]. Further, the viability (% of control) in assay [6] was 0.112%. In assay [3], the viability, percent of control was found to be 0.345%. Further, the Potency in assay [4] is 33.2 µM (active).
